Consider ten compounds from PubChem BioAssay (NCI).

Test [1] can be described thus: NCI Yeast Anticancer Drug Screen. Data for the rad50 strain (AID 155).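 Further: 0% = growth of vehicle-only cultures of the same strain.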 The note with it: S. cerevisiae rad50 strain growth inhibition, active compounds read high. An outline of the steps: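 Readout: growth inhibition relative to vehicle-treated cultures. Compound exposure was carried out in a genetically defined yeast strain deficient in DNA damage repair.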
A short description of test [2]: NCI Yeast Anticancer Drug Screen. Data for the mec2-1 strain (AID 157). The note with it: S. cerevisiae mec2-1 strain, active compounds read high. An outline of the steps:
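Each compound was tested on mec2-1 yeast, a strain altered in DNA damage repair or cell cycle control. Growth inhibition is reported relative to vehicle.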

Test [3] in a line: NCI Yeast Anticancer Drug Screen. Data for the sgs1 mgt1 strain (AID 161).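 Further: 0% = growth of cultures given vehicle only.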 The note with it: S. cerevisiae sgs1 mgt1 strain, active compounds read high. The gist of the method: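 Test agents were incubated with a DNA-repair-mutant yeast strain. Growth was then read and compared against vehicle-treated controls.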
Test [4] in a line: NCI Yeast Anticancer Drug Screen. Data for the cln2 rad14 strain (AID 165).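 Further: 0% = growth equal to vehicle treated cultures.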 The note with it: S. cerevisiae cln2 rad14 strain, active compounds read high. An outline of the steps:
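Test compounds were added to cln2 rad14 yeast cultures; inhibition of growth was then determined by comparison with vehicle treatment.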

A short description of test [5]: NCI Yeast Anticancer Drug Screen. Data for the bub3 strain (AID 167). The note with it: S. cerevisiae bub3 mutant strain, active compounds read high. An outline of the steps: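 Readout: yeast growth inhibition, expressed relative to vehicle-only wells. The test organism is a mutant strain from a panel with lesions in DNA repair or checkpoint genes.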
The nature of test [6]: NCI Yeast Anticancer Drug Screen. Data for the mlh1 rad18 strain (AID 175). The note with it: S. cerevisiae mlh1 rad18 strain growth inhibition, active compounds read high. An outline of the steps: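 Inhibition values reflect reduced growth of mutant yeast versus vehicle-treated controls following compound exposure; the mutations affect DNA damage repair.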
Setting [7] is: at 5.0 µM (retest, dose inferred, filed as 0.5).
[8] abbreviates: at 50.0 µM (retest, dose inferred, filed as 5.0).

Molecules are shown by their SMILES. This is part of a sample that, as a whole, favours compounds with a hit. Of some 79,000 tested, about 15% had one in any assay. Values without a mark were called inactive. Activity calls are given as the source filed them. No stated cut-off is given here; in the data, active means growth inhibition above about 70%; inactive means the rest.

For the compound `CCC(C)(C)c1cc(Br)c(NS(=O)(=O)c2ccc(NC(C)=O)cc2)c(Br)c1`, the growth inhibition in test [1] (setting [7]) is 5%; in test [1] (setting [8]), 80% (active); in test [1] (at 50.0 µM), -6.75%; in test [2] (setting [7]) it was 13%; in test [2] (setting [8]), 65%; in test [2] (at 50.0 µM), 8.05%. The growth inhibition in test [3] (setting [7]) is -9%; in test [3] (setting [8]), 35%; in test [3] (at 50.0 µM) it was -0.45%; in test [4] (setting [7]), 9%; in test [4] (setting [8]), 78% (active); in test [4] (at 50.0 µM) it was 6.85%. Further, the growth inhibition is -3% in test [5] (setting [7]); 62% in test [5] (setting [8]); 6.5% in test [5] (at 50.0 µM); 8% in test [6] (setting [7]); 42% in test [6] (setting [8]); 20.5% in test [6] (at 50.0 µM).
On to `CCN(CC)c1ccc(N=Nc2ccc(-c3nc4ccc[n+](C)c4s3)cc2)cc1`, for which the growth inhibition in test [1] (setting [7]) was 99% (active); in test [1] (setting [8]) it was 99% (active); in test [1] (at 50.0 µM) it was 89.6% (active); in test [2] (setting [7]), 99% (active); in test [2] (setting [8]) it was 99% (active); in test [2] (at 50.0 µM) it was 88.8% (active). The growth inhibition was 99% (active) in test [3] (setting [7]); 99% (active) in test [3] (setting [8]); 88.2% (active) in test [3] (at 50.0 µM); 100% (active) in test [4] (setting [7]); 100% (active) in test [4] (setting [8]); 88.2% (active) in test [4] (at 50.0 µM). The growth inhibition is 99% (active) in test [5] (setting [7]); 99% (active) in test [5] (setting [8]); 91.1% (active) in test [5] (at 50.0 µM); 99% (active) in test [6] (setting [7]); 99% (active) in test [6] (setting [8]); 88.8% (active) in test [6] (at 50.0 µM).
Take `CC1/C(=N\O)CC(c2ccccc2)N(C)C1c1ccccc1` (stereo not given): the growth inhibition is 96% (active) in test [1] (setting [7]); 96% (active) in test [1] (setting [8]); 98.2% (active) in test [1] (at 50.0 µM); 96% (active) in test [2] (setting [7]); 98% (active) in test [2] (setting [8]); 98.2% (active) in test [2] (at 50.0 µM). The growth inhibition is 96% (active) in test [3] (setting [7]); 97% (active) in test [3] (setting [8]); 97.7% (active) in test [3] (at 50.0 µM); 58% in test [4] (setting [7]); 78% (active) in test [4] (setting [8]); 83.5% (active) in test [4] (at 50.0 µM). The growth inhibition in test [5] (setting [7]) is 94% (active); in test [5] (setting [8]), 96% (active); in test [5] (at 50.0 µM) it was 98% (active); in test [6] (setting [7]), 95% (active); in test [6] (setting [8]) it was 97% (active); in test [6] (at 50.0 µM) it was 97.7% (active).
On to `CCCC/C(=N/Nc1ccc([N+](=O)[O-])cc1)C(=O)O`, for which the growth inhibition was 14% in test [1] (setting [7]); 97% (active) in test [1] (setting [8]); 71.5% (active) in test [1] (at 50.0 µM); 8% in test [2] (setting [7]); 95% (active) in test [2] (setting [8]); 24.3% in test [2] (at 50.0 µM). The growth inhibition is 14% in test [3] (setting [7]); 97% (active) in test [3] (setting [8]); 75% (active) in test [3] (at 50.0 µM); -3% in test [4] (setting [7]); 60% in test [4] (setting [8]); 24.5% in test [4] (at 50.0 µM). The growth inhibition in test [5] (setting [7]) is 18%; in test [5] (setting [8]), 98% (active); in test [5] (at 50.0 µM), 82% (active); in test [6] (setting [7]), 21%; in test [6] (setting [8]), 98% (active); in test [6] (at 50.0 µM), 57.4%.
For `O=c1cccccc1[O-].O=c1cccccc1[O-].O=c1cccccc1[O-].[Nd+3]`, the growth inhibition in test [1] (setting [7]) is 11%; in test [1] (setting [8]), 11%; in test [1] (at 50.0 µM) it was 91.9% (active); in test [2] (setting [7]), 20%; in test [2] (setting [8]) it was 20%; in test [2] (at 50.0 µM), 91% (active). Further, the growth inhibition in test [3] (setting [7]) was 15%; in test [3] (setting [8]) it was 15%; in test [3] (at 50.0 µM), 89.3% (active); in test [4] (setting [7]), 3%; in test [4] (setting [8]) it was 3%; in test [4] (at 50.0 µM), 80.9% (active). The growth inhibition in test [5] (setting [7]) is 9%; in test [5] (setting [8]) it was 9%; in test [5] (at 50.0 µM) it was 92.5% (active); in test [6] (setting [7]), 13%; in test [6] (setting [8]), 13%; in test [6] (at 50.0 µM), 87.2% (active).
For the compound `CCC1=C(c2ccccc2)C(O)(c2ccccc2)C(CC)C1=O` (stereo not given), the growth inhibition in test [1] (setting [7]) is -3%; in test [1] (setting [8]), 99% (active); in test [1] (at 50.0 µM), 94% (active); in test [2] (setting [7]), -5%; in test [2] (setting [8]), 99% (active); in test [2] (at 50.0 µM) it was 92.5% (active). The growth inhibition is -7% in test [3] (setting [7]); 99% (active) in test [3] (setting [8]); 97.3% (active) in test [3] (at 50.0 µM); 5% in test [4] (setting [7]); 99% (active) in test [4] (setting [8]); 92.2% (active) in test [4] (at 50.0 µM). The growth inhibition is -4% in test [5] (setting [7]); 99% (active) in test [5] (setting [8]); 97.7% (active) in test [5] (at 50.0 µM); -2% in test [6] (setting [7]); 98% (active) in test [6] (setting [8]); 97.8% (active) in test [6] (at 50.0 µM).
In the case of `C/C(C=C(C#N)C#N)=C\c1ccc([N+](=O)[O-])cc1`, the growth inhibition in test [1] (setting [7]) was -9%; in test [1] (setting [8]), 67%; in test [1] (at 50.0 µM) it was 78.2% (active); in test [2] (setting [7]) it was -16%; in test [2] (setting [8]), 67%; in test [2] (at 50.0 µM), 70.4% (active). Further, the growth inhibition in test [3] (setting [7]) was -1%; in test [3] (setting [8]) it was 40%; in test [3] (at 50.0 µM), 64.8%; in test [4] (setting [7]) it was 36%; in test [4] (setting [8]) it was 60%; in test [4] (at 50.0 µM), 55.5%. The growth inhibition in test [5] (setting [7]) is 15%; in test [5] (setting [8]) it was 81% (active); in test [5] (at 50.0 µM), 64.8%; in test [6] (setting [7]), -3%; in test [6] (setting [8]) it was 89% (active); in test [6] (at 50.0 µM), 67.3%.
On to `Cc1cccc(C[N+](C)(C)CCCO)c1C`, for which the growth inhibition in test [1] (setting [7]) was 1%; in test [1] (setting [8]), 1%; in test [1] (at 50.0 µM), -6.15%; in test [2] (setting [7]), 4%; in test [2] (setting [8]), 0%; in test [2] (at 50.0 µM), -24.6%. Moreover, the growth inhibition in test [3] (setting [7]) is 3%; in test [3] (setting [8]), 1%; in test [3] (at 50.0 µM) it was -0.35%; in test [4] (setting [7]), 2%; in test [4] (setting [8]), 1%; in test [4] (at 50.0 µM), 46.1%. Besides, the growth inhibition is 0% in test [5] (setting [7]); 1% in test [5] (setting [8]); -1.9% in test [5] (at 50.0 µM); 0% in test [6] (setting [7]); -3% in test [6] (setting [8]); -4.7% in test [6] (at 50.0 µM).
Consider `O=C(Oc1ccc(O)c2ccccc12)c1ccccc1`, for which the growth inhibition was 0% in test [1] (setting [7]); 2% in test [1] (setting [8]); 98.7% (active) in test [1] (at 50.0 µM); -3% in test [2] (setting [7]); 6% in test [2] (setting [8]); 98.6% (active) in test [2] (at 50.0 µM). The growth inhibition was 1% in test [3] (setting [7]); -16% in test [3] (setting [8]); 98.3% (active) in test [3] (at 50.0 µM); -7% in test [4] (setting [7]); -5% in test [4] (setting [8]); 98.5% (active) in test [4] (at 50.0 µM). The growth inhibition was -5% in test [5] (setting [7]); 5% in test [5] (setting [8]); 98.5% (active) in test [5] (at 50.0 µM); -7% in test [6] (setting [7]); 7% in test [6] (setting [8]); 97.2% (active) in test [6] (at 50.0 µM).
In the case of `COc1ccc2c(C(=O)c3ccccc3)c3[n+](cc2c1OC)CCc1cc2c(cc1-3)OCO2`, the growth inhibition is -1% in test [1] (setting [7]); 38% in test [1] (setting [8]); 65.7% in test [1] (at 50.0 µM); -21% in test [2] (setting [7]); 22% in test [2] (setting [8]); 53.6% in test [2] (at 50.0 µM). For the same compound, the growth inhibition in test [3] (setting [7]) was -4%; in test [3] (setting [8]), 20%; in test [3] (at 50.0 µM), 52.1%; in test [4] (setting [7]), -4%; in test [4] (setting [8]), 21%; in test [4] (at 50.0 µM), 30.1%. Besides, the growth inhibition is -4% in test [5] (setting [7]); 24% in test [5] (setting [8]); 50.3% in test [5] (at 50.0 µM); -2% in test [6] (setting [7]); 24% in test [6] (setting [8]); 75.5% (active) in test [6] (at 50.0 µM).
